The structures appear in SMILES notation. Hit rate of the full screen: of about 220,000 compounds, about 10 (0.005%) were called active. No stated cut-off is given here; in the data, active means maximum fold increase above about 1.5; inconclusive means no clear call, values can overlap the other calls; inactive means below that; tested in PC3 cells. A selection follows.

The test is described as follows: enhancers of HSV replication in host cells, fold increase, host cell viability (AID 1956). The conditions noted are these: HSV replication augmentation in cells; fold increase: measured here: primary screen fold increase 10 uM, at 10 µM, stronger effect = higher value; maximum fold increase: at 0.098 µM, stronger effect = higher value; viability: measured here: host cell viability series, at 25 µM, stronger effect = lower value.
Consider `C/C(=N\Nc1cccc(C(=O)O)c1)c1ccc2c(c1)Nc1ccccc1S2`, for which the fold increase came to 1.22 and the result was inactive.
On the same counts, the results for `O=C(NCc1ccccc1)c1onc(CSc2ccncc2)c1C(=O)NCc1ccccc1` are 0.71 and “inactive”.
As for `O=C(N/N=C\c1cc(Br)c(Br)o1)C1COc2ccccc2O1` (stereo unspecified), the fold increase is 1.28 and the result was inactive.
Turning to `CC(C)c1cc(CN2CCOCC2)cc(C(C)C)c1O`, the fold increase worked out at 1.06 and the result was inactive.
`CC(C)=CCc1c(O)c(CC=C(C)C)c2occ(-c3ccc(O)cc3)c(=O)c2c1O`: the fold increase came out at 0.74 and the outcome was inactive.
For `CN(C)CCCN(Cc1cc2cc3c(cc2[nH]c1=O)OCCO3)C(=O)NC1CCCCC1`, the fold increase worked out at 0.89 and the outcome was inactive.
`C/C(CC(C)C)=N\Oc1nc(C)cc(C)n1`: the fold increase was 0.9 and the outcome was inactive.
For `COc1ccc(Nc2cc(=O)n(-c3ccccc3)c3c2c(=O)n(C)c(=O)n3C)cc1`, the fold increase was determined as 1.09 and the outcome was inactive.
With `NC(=O)C1=C[C@@H](c2ccc3c(c2)OCO3)C[C@@H](OCCCCO)O1`, the fold increase was found to be 0.58 and the result was inactive.
Take `O=C(NCC1CC1)c1onc(CSc2ccccc2)c1C(=O)NCC1CC1`: the fold increase was found to be 1.02 and the result was inactive.
On the same counts, the results for `Cc1ccc(S(=O)(=O)N2CCN(C(=O)COC(=O)c3c(C)noc3C)CC2)c(C)c1` are 0.83 and “inactive”.
Regarding `COc1ccc(CN2CC[C@H]3C=CC[C@@H](C(=O)N4CCOCC4)[C@H]3C2=O)cc1OC`, the fold increase is 0.78 and the result was inactive.
Consider `Brc1ccc(-c2n(-c3ccccn3)c3ccccc3[n+]2-c2ccccn2)cc1`, for which the fold increase worked out at 1.03 and the result was inactive.
As to `Cc1[nH]n(C)c(=O)c1N=Nc1ccc(S(C)(=O)=O)cc1`, the fold increase is 1.01 and the result was inactive.
As to `O=C(CC(c1ccccc1)c1cc(Cl)ccc1O)NCCN1CCOCC1` (stereo unspecified), the fold increase was determined as 0.85 and the outcome was inactive.
The matching figures for `COC(=O)c1c(-c2ccsc2)oc2ccc(-c3cc(OC)c(OC)c(OC)c3)cc12`: 1.05 and “inactive”.
On to `Cc1cccc(NC(=O)c2ccc([N+](=O)[O-])o2)c1`, for which the fold increase was 0.66 and the result was inactive.
`C=CC1C(OC2OC(CO)C(O)C(O)C2O)OC=C(C(=O)OC)C1CC1CC(=O)CC(CC(=O)CCc2ccc(O)cc2)O1` (stereo unspecified): the fold increase amounted to 1.03 and the outcome was inactive.
As for `O=C(N/N=C/c1cccc2cccnc12)[C@H]1C[C@@H]1c1ccccc1`, the fold increase amounted to 0.97 and the outcome was inactive.
Take `COCCn1c(SCC(=O)c2[nH]c(C)c(C(C)=O)c2C)nc2ccccc2c1=O`: the fold increase amounted to 0.86 and the result was inactive.
As for `CC#CC[N+](C)(C)CCCCCC`, the fold increase was found to be 1.26 and the result was inactive.
For `O=C(NCc1ccccc1)C1=C[C@@H](c2ccccc2)C[C@@H](OCCCCO)O1`, the fold increase is 0.94 and the result was inactive.
With `O=C(COc1ccc([N+](=O)[O-])cc1Cl)Nn1cnnc1`, the fold increase is 0.85 and the outcome was inactive.
For the compound `COc1ccc(/C=C/C(=O)Nc2ccc(C)cc2)cc1S(=O)(=O)N1CCOCC1`, the fold increase amounted to 0.88 and the outcome was inactive.
For `CC1(C)S[C@@H]2[C@H](NC(=O)COc3ccccc3)C(=O)N2C1C(=O)OCc1ccccc1` (stereo partly specified), the fold increase came to 0.86 and the result was inactive.
For the compound `NC(=O)c1nnsc1-c1ccc(-c2snnc2C(N)=O)cc1`, the fold increase is 0.97 and the outcome was inactive.
Take `O=[N+]([O-])C(=c1ccc2c(c1)N1C3=C(CCCC3)CC3CCCCC31N=2)[N+](=O)[O-]` (stereo unspecified): the fold increase was found to be 1.07 and the outcome was inactive.
On to `Cc1ccc(-c2nc(SCC(=O)Nc3ccccc3OC(F)F)c3c(C)c(C(=O)O)sc3n2)cc1`, for which the fold increase came to 0.92 and the result was inactive.

The record behind these values is PubChem BioAssay AID1956 (SRMLSC, 2009).
